# Data taken from PubChem BioAssay (NCI).
# This is part of a sample that, as a whole, favours compounds with a hit. Of some 83,000 tested, about 20% had one in any assay.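 Single-concentration screen, 48 h exposure, 96-well plates. Endpoint: percent growth. Below 10 = active.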 Calls of active or inactive are those of the source.
# System: MDA-MB-468 breast
# Test: NCI-60 one-dose screen, 48 h (100 = growth as untreated, 0 = no growth, -100 = all killed)
# Details: 10 µM unless noted
row,SMILES,growth
1,CCc1c(C)c2cc3nc(NCc4ccccc4)oc3c(C)c2oc1=O,68.2% (inactive)
2,CC1(C)CCC(S(=O)(=O)c2ccc3c(c2)/C(=N\O)c2cc(S(=O)(=O)N4CCC(O)(c5cccc(C(F)(F)F)c5)CC4)ccc2-3)CC1,-78.4% (active)
3,CCOC(=O)C(=O)CC(=O)c1ccccc1,96.9% (inactive)
4,Clc1ccc(-c2nc(-c3ccco3)cn3ccnc23)cc1,-5.8% (active)
5,CCCCc1ccc2nc(NC(=O)OC)[nH]c2c1,22.3% (inactive)
6,COC(=O)/C=C1/SC(=Nc2ccc(C(F)(F)F)cc2)N(CCc2c[nH]c3ccc(O)cc23)C1=O,8.44% (active)
7,CC(C)=NNc1ncnc2c1ncn2C1OC(CO)C(O)C1O (centres undefined),12.5% (inactive)
8,O=C1Nc2ccccc2/C1=C/c1cn(C(=O)c2c(Cl)cccc2Cl)c2ccccc12,32.7% (inactive)
9,CCN1CCN(C(=O)[C@]23CCC(C)(C)C[C@@H]2C2=CC[C@@H]4[C@@]5(C)C/C(=C/c6ccncc6)C(=O)C(C)(C)[C@@H]5CC[C@@]4(C)[C@]2(C)CC3)CC1,-49.8% (active)
10,COc1cc(C2CC(c3cccc(Nc4ccncc4)c3)=NN2c2ccc(Cl)cc2)cc(OC)c1OC (centres undefined),10.3% (inactive)
11,CNC(=O)NN,107% (inactive)
12,CN1CCN(Cc2ccc(NC(=O)c3cncc(C#Cc4cnc5ccc(NC6CCOCC6)nn45)c3)cc2C(F)(F)F)CC1,-88.5% (active)
13,COc1cc(C2C3=C(COC3=O)N(CCO)c3cc4c(cc32)OCO4)cc(OC)c1OC (centres undefined),0.559% (active)
14,Nc1nccc(OCCO)n1,107% (inactive)
